Experimental findings from PubChem BioAssay (EPA / NIEHS) are described below.

Experiment [1] is described as follows: ATG_E_Box_CIS: Attagene CIS-FACTORIAL HepG2 Assay for human Enhancer Box (E-box) (AID 2282936). Particulars: HepG2 E-box cis-reporter transcription, actives raise or lower the signal. The essentials: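 Measured 24 h post-dosing in HepG2 cells transfected with multiple cis-regulated reporter units, signal being reporter mRNA induction detected by fluorescent RT-PCR with capillary electrophoresis; gain or loss fitted against DMSO.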

A short description of experiment [2]: ATG_M_61_CIS: Attagene CIS-FACTORIAL HepG2 Assay for M61 Transcription Factor (Internal Marker) (AID 2282937). The following applies: HepG2 Attagene CIS-FACTORIAL M61 internal marker reporter; actives raise or lower the signal. In a few lines:
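Multiplexed reporter mRNA assay, HepG2 human hepatoma cells, 24 h treatment. Signal: FAM-labelled, HpaI-digested RT-PCR fragments by CE. Fit: bidirectional, baseline DMSO.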

The nature of experiment [3]: ATG_EGR_CIS: Attagene CIS-FACTORIAL HepG2 Assay for human Early Growth Response 1 (EGR1) (AID 2282938). The following applies: HepG2 Attagene CIS-FACTORIAL EGR reporter mRNA; actives raise or lower the signal. In a few lines:
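Multiplexed cis-reporter system in human hepatoma HepG2 cells, transiently transfected. Cells are dosed for 24 h; reporter transcripts are amplified, fluorescently tagged and sized by capillary electrophoresis, with DMSO as negative control.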

The nature of experiment [4]: ATG_Ets_CIS: Attagene CIS-FACTORIAL HepG2 Assay for human Erythroblast Transformation Specific (ETS) (AID 2282941). Particulars: HepG2 ETS cis-reporter transcription, actives raise or lower the signal. The essentials:
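Endogenous transcription factor activity read as reporter mRNA via RT-PCR and capillary electrophoresis, with gain or loss fitted bidirectionally against DMSO. Human HepG2 liver cells, transiently transfected CIS reporter constructs, 24 h exposure.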

For experiment [5], the target named is Hepatocyte nuclear factor 3-beta (Homo sapiens) (UniProt Q9Y261). The experiment can be described thus: ATG_FoxA2_CIS: Attagene CIS-FACTORIAL HepG2 Assay for human Forkhead box A2 (FOXA2) (AID 2282942). Particulars: HepG2 cis-reporter transcription factor activity, 24 h; actives raise or lower the signal. In a few lines: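 Multiplexed cis-element reporter assay in transiently transfected HepG2. Twenty-four hours post-dosing, RNA was reverse-transcribed, amplified, FAM-labelled, HpaI-digested and separated by CE. Activity gain or loss relative to DMSO.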

Experiment [6] is described as follows: ATG_FoxO_CIS: Attagene CIS-FACTORIAL HepG2 Assay for human Forkhead box O (FoxO) (AID 2282943). Particulars: HepG2 Attagene cis-reporter, FoxO element, mRNA; actives raise or lower the signal. The essentials:
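HepG2 cells transiently transfected with cis-promoter-driven multiple reporter transcription units; 24 h after chemical dosing, reporter mRNA quantified by RT-PCR, fluorescent primer extension, HpaI digestion and capillary electrophoresis. Bidirectional fitting versus DMSO baseline.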

Experiment [7] is described as follows: ATG_GATA_CIS: Attagene CIS-FACTORIAL HepG2 Assay for human GATA Binding Protein (AID 2282944). Particulars: HepG2 GATA cis-element reporter, Attagene multiplex mRNA; actives raise or lower the signal. The essentials: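 Transfected cis-reporter HepG2 cells were treated with chemicals for 24 hours. Total RNA was then converted to cDNA, amplified with reporter-specific primers and analysed by fluorescent capillary electrophoresis, using DMSO-treated wells as baseline.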

Experiment [8] has as its target Bile acid receptor (Homo sapiens) (UniProt Q96RI1). The experiment can be described thus: ATG_IR1_CIS: Attagene CIS-FACTORIAL HepG2 Assay for human Nuclear Receptor Subfamily 1 Group H Member 4 (NR1H4), IR1 submotif (AID 2282946). Particulars: IR1 reporter transcription, actives raise or lower the signal. In a few lines: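 Readout: reporter transcript levels by RT-PCR with fluorescent capillary electrophoresis, from HepG2 cells transiently transfected with multiplexed cis-regulated reporters and dosed 24 h. Gain- or loss-of-signal fitted versus DMSO negative control.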

A short description of experiment [9]: ATG_GRE_CIS: Attagene CIS-FACTORIAL HepG2 Assay for human Glucocorticoid Response Elements (GRE) (AID 2282947). The following applies: HepG2 GRE cis-reporter, Attagene multiplex mRNA; actives raise or lower the signal. In a few lines: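 HepG2, transient cis-reporter transfection, 24 h. Reporter mRNA: RT-PCR then CE, fluorescence. Fit both directions vs DMSO.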

Experiment [10] in a line: ATG_ISRE_CIS: Attagene CIS-FACTORIAL HepG2 Assay for human Interferon Regulatory Factor 1 (IRF1) binding to an Interferon-Stimulated Response Element (ISRE) (AID 2282948). Particulars: HepG2 ISRE cis-reporter (Attagene), mRNA transcription readout; actives raise or lower the signal. In a few lines:
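Endogenous transcription factor activity read as reporter transcript abundance via RT-PCR and capillary electrophoresis. HepG2 cells transiently transfected, 24 h chemical exposure. Gain or loss fitted against DMSO baseline.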

Experiment [11] can be described thus: ATG_M_32_CIS: Attagene CIS-FACTORIAL HepG2 Assay for M32 Transcription Factor (Internal Marker) (AID 2282949).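 Note: background control marker of the multiplexed CIS panel rather than a real target.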 The following applies: HepG2 Attagene cis-factorial M32 reporter, mRNA; actives raise or lower the signal. The essentials:
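Transient MRTU transfection of HepG2; 24 h compound treatment; TriZol RNA, oligo(dT) RT, reporter PCR, 6-FAM primer extension, HpaI cut, CE. Gain/loss of signal vs DMSO.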

The nature of experiment [12]: ATG_M_06_CIS: Attagene CIS-FACTORIAL HepG2 Assay for M06 Transcription Factor (Internal Marker) (AID 2282950). The following applies: HepG2 Attagene CIS-FACTORIAL M06 internal marker reporter; actives raise or lower the signal. In a few lines: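 Cells (HepG2, transiently carrying cis-driven reporter units) receive chemical for 24 h before RNA isolation. Reporter cDNA is PCR-amplified, FAM-labelled by primer extension, HpaI-digested and sized on a capillary analyser.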

In experiment [13] the target is Hypoxia-inducible factor 1-alpha (Homo sapiens) (UniProt Q16665). The experiment can be described thus: ATG_HIF1a_CIS: Attagene CIS-FACTORIAL HepG2 Assay for human Hypoxia Inducible Factor 1 (HIF1A) (AID 2282951). The following applies: HepG2 Attagene cis-factorial HIF1a reporter transcription; actives raise or lower the signal. The essentials: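 Cis-element reporter constructs were transiently transfected into HepG2 cells, which were treated for 24 h; reporter RNA was reverse-transcribed, amplified, labelled and resolved by capillary electrophoresis.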

For experiment [14], the target named is Hepatocyte nuclear factor 6 (Homo sapiens) (UniProt Q9UBC0). The experiment is described as follows: ATG_HNF6_CIS: Attagene CIS-FACTORIAL HepG2 Assay for human Hepatocyte Nuclear Factor 6 (HNF6) (AID 2282952). The following applies: HepG2 Attagene cis-factorial HNF6 reporter transcription; actives raise or lower the signal. In a few lines: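 Readout: fluorescent reporter-transcript fragments resolved by capillary electrophoresis after RT-PCR, reflecting endogenous factor activity in transfected HepG2. Exposure 24 h. Gain or loss of signal fitted bidirectionally against DMSO.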

The target in experiment [15] is Heat shock factor protein 1 (Homo sapiens) (UniProt Q00613). The experiment is described as follows: ATG_HSE_CIS: Attagene CIS-FACTORIAL HepG2 Assay for human Heat Shock Transcription Factor 1 (HSE) (AID 2282953). Particulars: HepG2 HSE cis-reporter, Attagene RNA transcription; actives raise or lower the signal. The essentials: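 Liver-derived HepG2 cells carry transiently introduced multiple reporter units governed by cis promoters. Reporter RNA measured 24 h post-dose through reverse transcription, PCR amplification, fluorescent labelling and capillary electrophoresis, normalised to DMSO.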

Experiment [16] in a line: ATG_MRE_CIS: Attagene CIS-FACTORIAL HepG2 Assay for human Metal Responsive Element (MRE) (AID 2282954). Particulars: HepG2 MRE cis-reporter transcription, Attagene multiplex; actives raise or lower the signal. The essentials:
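Readout: capillary electrophoresis of 6-FAM-labelled, HpaI-digested RT-PCR reporter products. System: HepG2 cells carrying transient multiplexed cis reporters, dosed 24 h. Analysis: bidirectional fit, DMSO baseline.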

Experiment [17] can be described thus: ATG_PBREM_CIS: Attagene CIS-FACTORIAL HepG2 Assay for human Phenobarbital-responsive Enhancer Module (PBREM) (AID 2282955). Particulars: HepG2 PBREM cis-reporter, Attagene multiplexed transcription; actives raise or lower the signal. In a few lines:
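Multiplexed cis-reporter readout in human hepatoma HepG2 cells; PBREM-regulated transcript quantified after 24 h exposure by fluorescent RT-PCR fragment analysis. Signal changes up or down fitted relative to DMSO.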

Experiment [18] in a line: ATG_M_19_CIS: Attagene CIS-FACTORIAL HepG2 Assay for M19 Transcription Factor (Internal Marker) (AID 2282939). The following applies: HepG2 Attagene CIS-FACTORIAL M19 internal marker reporter; actives raise or lower the signal. The essentials: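 Chemical-treated HepG2 (24 h) with MRTU constructs; reporter transcripts detected by fluorescent RT-PCR fragment analysis on capillary electrophoresis. Internal background marker, DMSO as baseline.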

Experiment [19] is described as follows: ATG_GLI_CIS: Attagene CIS-FACTORIAL HepG2 Assay for human Zinc Finger Protein GLI1 (AID 2282945). Particulars: HepG2, Attagene cis-factorial reporter mRNA, GLI element; actives raise or lower the signal. The essentials:
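HepG2 cells transiently transfected with cis-promoter multiplexed reporter units report endogenous transcription factor activity. After 24 h chemical exposure, reporter mRNA was quantified by RT-PCR, 6-FAM labelling, HpaI digestion and capillary electrophoresis, with bidirectional fitting against DMSO.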

Experiment [20] is described as follows: ATG_ERE_CIS: Attagene CIS-FACTORIAL HepG2 Assay for Estrogen Response Element (ERE) (AID 2282940). Particulars: HepG2 ERE cis-reporter, Attagene RNA transcript; actives raise or lower the signal. The essentials: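 Human liver cells (HepG2) bearing transiently transfected, promoter-regulated reporter units were exposed 24 h. Reporter mRNA induction was detected by capillary electrophoresis of labelled RT-PCR products and fitted bidirectionally to DMSO.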

The source made the active and inactive calls. Rule for the calls: active = hit-call score of the fitted dose curve at least 0.9, where 1 is the maximum; inactive = score below 0.9.

Hepatocyte nuclear factor 6 (Homo sapiens), sequence (Q9UBC0 whole entry, looked up, the tested form may be a part): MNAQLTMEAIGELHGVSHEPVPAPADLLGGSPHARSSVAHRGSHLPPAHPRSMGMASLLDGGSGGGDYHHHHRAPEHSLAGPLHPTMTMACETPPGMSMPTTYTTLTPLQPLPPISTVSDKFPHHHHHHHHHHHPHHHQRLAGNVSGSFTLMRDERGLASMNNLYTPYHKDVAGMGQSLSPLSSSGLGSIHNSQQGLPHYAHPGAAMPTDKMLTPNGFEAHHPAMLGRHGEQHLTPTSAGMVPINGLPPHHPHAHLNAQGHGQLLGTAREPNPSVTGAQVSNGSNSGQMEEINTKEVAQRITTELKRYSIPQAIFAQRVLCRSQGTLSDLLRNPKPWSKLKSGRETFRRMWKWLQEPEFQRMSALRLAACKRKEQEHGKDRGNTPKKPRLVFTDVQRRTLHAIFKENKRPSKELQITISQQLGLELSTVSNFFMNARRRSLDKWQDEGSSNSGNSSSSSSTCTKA
Hepatocyte nuclear factor 3-beta (Homo sapiens), sequence (Q9Y261 whole entry, looked up): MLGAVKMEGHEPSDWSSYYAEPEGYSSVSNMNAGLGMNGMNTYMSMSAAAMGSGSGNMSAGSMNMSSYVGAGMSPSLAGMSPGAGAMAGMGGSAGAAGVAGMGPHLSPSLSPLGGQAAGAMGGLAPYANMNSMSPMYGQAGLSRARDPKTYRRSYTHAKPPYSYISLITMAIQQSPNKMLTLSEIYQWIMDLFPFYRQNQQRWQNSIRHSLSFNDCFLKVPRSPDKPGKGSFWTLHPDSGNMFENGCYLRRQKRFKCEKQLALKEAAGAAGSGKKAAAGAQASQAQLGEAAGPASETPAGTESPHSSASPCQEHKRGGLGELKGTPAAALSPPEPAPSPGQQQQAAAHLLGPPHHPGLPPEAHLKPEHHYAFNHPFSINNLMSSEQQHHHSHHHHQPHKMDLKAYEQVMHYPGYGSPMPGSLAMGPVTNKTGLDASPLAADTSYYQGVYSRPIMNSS
Heat shock factor protein 1 (Homo sapiens), sequence (Q00613 whole entry, looked up): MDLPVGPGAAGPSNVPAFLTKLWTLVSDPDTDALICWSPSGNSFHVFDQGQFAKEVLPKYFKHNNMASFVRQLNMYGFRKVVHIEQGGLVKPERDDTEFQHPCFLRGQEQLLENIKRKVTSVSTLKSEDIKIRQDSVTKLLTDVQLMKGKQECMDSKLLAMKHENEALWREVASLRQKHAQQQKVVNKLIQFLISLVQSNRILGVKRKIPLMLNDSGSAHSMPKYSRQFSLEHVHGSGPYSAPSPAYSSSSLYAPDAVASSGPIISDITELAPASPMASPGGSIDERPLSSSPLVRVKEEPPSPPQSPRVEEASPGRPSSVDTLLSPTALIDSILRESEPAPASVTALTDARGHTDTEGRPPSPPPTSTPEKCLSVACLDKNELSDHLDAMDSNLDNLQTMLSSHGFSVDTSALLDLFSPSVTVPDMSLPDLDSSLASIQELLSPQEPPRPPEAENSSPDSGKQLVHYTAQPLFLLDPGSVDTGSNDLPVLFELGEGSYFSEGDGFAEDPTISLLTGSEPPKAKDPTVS
Bile acid receptor (Homo sapiens), sequence (Q96RI1 whole entry, looked up): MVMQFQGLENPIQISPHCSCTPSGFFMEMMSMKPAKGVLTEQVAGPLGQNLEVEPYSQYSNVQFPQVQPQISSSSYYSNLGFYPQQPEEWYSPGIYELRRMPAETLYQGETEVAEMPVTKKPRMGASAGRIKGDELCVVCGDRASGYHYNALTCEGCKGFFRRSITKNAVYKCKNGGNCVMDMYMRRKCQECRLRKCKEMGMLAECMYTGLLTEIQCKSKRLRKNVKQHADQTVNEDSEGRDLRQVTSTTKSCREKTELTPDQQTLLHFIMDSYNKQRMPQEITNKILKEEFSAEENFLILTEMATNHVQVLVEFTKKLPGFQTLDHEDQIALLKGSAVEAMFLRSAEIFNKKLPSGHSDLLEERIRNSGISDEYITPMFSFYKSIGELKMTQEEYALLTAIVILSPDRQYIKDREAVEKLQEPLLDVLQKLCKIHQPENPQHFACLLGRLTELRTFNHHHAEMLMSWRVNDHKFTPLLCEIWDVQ
Hypoxia-inducible factor 1-alpha (Homo sapiens), sequence (Q16665 whole entry, looked up): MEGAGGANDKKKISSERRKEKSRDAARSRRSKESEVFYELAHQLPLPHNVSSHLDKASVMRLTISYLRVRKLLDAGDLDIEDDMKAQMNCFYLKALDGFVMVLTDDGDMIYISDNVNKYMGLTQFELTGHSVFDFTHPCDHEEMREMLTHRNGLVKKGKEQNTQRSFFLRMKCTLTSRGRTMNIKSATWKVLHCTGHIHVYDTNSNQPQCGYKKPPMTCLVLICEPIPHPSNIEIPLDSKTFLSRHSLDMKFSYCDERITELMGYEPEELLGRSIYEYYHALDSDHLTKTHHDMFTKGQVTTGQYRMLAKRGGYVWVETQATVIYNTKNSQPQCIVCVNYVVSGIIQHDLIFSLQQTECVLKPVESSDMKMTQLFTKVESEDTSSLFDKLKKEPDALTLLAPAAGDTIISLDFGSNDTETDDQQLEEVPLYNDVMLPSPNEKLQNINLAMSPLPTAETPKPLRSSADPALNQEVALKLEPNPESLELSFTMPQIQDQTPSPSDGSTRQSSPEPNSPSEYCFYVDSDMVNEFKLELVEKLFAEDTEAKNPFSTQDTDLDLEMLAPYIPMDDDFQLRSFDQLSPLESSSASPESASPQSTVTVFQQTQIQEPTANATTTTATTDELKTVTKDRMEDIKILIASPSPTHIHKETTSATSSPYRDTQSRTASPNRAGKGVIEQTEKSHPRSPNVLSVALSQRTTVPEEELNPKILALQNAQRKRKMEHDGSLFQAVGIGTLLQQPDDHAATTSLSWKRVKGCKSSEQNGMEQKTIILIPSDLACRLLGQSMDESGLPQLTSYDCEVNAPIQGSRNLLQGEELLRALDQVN

For the molecule `CC(C)(C#N)c1cc(Cn2cncn2)cc(C(C)(C)C#N)c1`, the result in experiment [1], in experiment [2], in [3], in experiment [4], in experiment [5] and in experiment [6] was inactive. The molecule was classed as inactive in experiment [7], in experiment [8], in [9], in [10], in experiment [11] and in experiment [12]. Besides, the call in experiment [13], in experiment [14], in experiment [15], in experiment [16] and in [17] was inactive.

With `O=C(O)Cc1cccc2ccccc12`, the result in experiment [1], in experiment [2], in experiment [3], in experiment [18], in experiment [5] and in experiment [6] was inactive. The call in [7], in [8], in experiment [10], in experiment [11], in [12] and in experiment [14] was inactive. Besides, the outcome in experiment [15] and in experiment [16] was inactive.

For the molecule `CN(C)C(=N)N=C(N)N`, the result in experiment [1], in [2], in experiment [3], in experiment [4], in experiment [5] and in experiment [6] was inactive. For the same molecule, the result in [7], in [19], in experiment [9], in [10], in experiment [11] and in [12] was inactive. Besides, the call in [13], in experiment [14], in [16] and in experiment [17] was inactive.

Regarding `C=O`, the result in experiment [1], in experiment [2], in experiment [3], in experiment [4], in experiment [5] and in experiment [6] was inactive. For the same molecule, the result in experiment [7], in experiment [19], in experiment [10], in experiment [11], in [12] and in [13] was inactive. Further, the call in experiment [14], in experiment [15], in experiment [16] and in experiment [17] was inactive.

As for `O=C(O)CN(CCN(CC(=O)O)CC(=O)O)CCN(CC(=O)O)CC(=O)O`, the outcome in [1], in experiment [2], in experiment [3], in experiment [18], in [5] and in [6] was inactive. Further, the molecule was called inactive in [19], in experiment [10], in [11], in [12], in [14] and in experiment [15]. Further, the outcome in experiment [16] and in experiment [17] was inactive.

As a reminder, the AC50 is the midpoint of the concentration-response curve, whichever way the signal moves. In the case of `CCCCc1ccc(N)cc1`, the outcome in experiment [1], in [2], in [3], in experiment [4], in experiment [5] and in experiment [6] was inactive. The call in [7], in experiment [19], in experiment [9], in experiment [10], in experiment [11] and in [12] was inactive. In addition, the molecule was classed as inactive in experiment [13], in [14], in experiment [15] and in experiment [16]. For the same molecule, the AC50 in experiment [20] was 29.6 µM (active).

For `Clc1nc(C(Cl)(Cl)Cl)c(Cl)c(Cl)c1Cl`, the outcome in [1], in [2], in experiment [3], in [20], in [5] and in [6] was inactive. Further, the call in experiment [11], in [13] and in [17] was inactive. Besides, the AC50 in [7] is 58.8 µM (active); in experiment [19] it was 55.8 µM (active); in [8], 22.6 µM (active); in [10] it was 62.7 µM (active); in [14] it was 49.9 µM (active); in experiment [15], 53.9 µM (active). The AC50 in experiment [16] was 54.4 µM (active).
